Laboratory results reported in PMC7862700, “An all-to-all approach to the identification of sequence-specific readers for epigenetic DNA modifications on cytosine”.

What was measured:
Test in all cases: DAPPL (digital affinity profiling via proximity ligation, sequencing); 10 mM Tris-HCl pH 7.5, 50 mM NaCl, 1 mM DTT, 4% glycerol, room temperature, 30 min; GST-TFs on glutathione beads, 16-mer random dsDNA library, 0.1% formaldehyde crosslink after washing; high values mean tight binding
[1] = biological target: T1, FLI1 (Homo sapiens, UniProt Q01543 1-452); conditions: protein: recombinant; tags: N-terminal GST; dsDNA, one strand shown
T1 sequence: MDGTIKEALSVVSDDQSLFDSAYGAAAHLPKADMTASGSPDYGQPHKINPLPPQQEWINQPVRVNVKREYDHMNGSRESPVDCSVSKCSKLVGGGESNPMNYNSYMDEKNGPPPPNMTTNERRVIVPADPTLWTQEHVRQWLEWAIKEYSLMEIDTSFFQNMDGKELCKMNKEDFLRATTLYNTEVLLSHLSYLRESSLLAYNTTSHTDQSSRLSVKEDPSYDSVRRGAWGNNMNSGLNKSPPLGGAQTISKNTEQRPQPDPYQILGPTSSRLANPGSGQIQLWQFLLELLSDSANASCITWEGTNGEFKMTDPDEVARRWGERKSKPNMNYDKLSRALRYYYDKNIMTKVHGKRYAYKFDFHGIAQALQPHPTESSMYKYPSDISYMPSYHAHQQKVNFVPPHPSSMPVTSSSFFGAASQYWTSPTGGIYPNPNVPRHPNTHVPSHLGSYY
In short: (§1)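 In yeast, human transcription factors were expressed with a GST fusion, then pulled down on glutathione beads and given DNA barcodes. Pooled with a tag-only sample, they were exposed to 200 nmole of a 16-mer random double-stranded DNA library (Tris/NaCl/DTT/glycerol buffer, room temperature, 30 min), washed, crosslinked with 0.1% formaldehyde, proximity-ligated using BsaI/T4 ligase for 1 h at 37 °C, PCR-amplified and read on an Illumina NextSeq500. Each hexamer's frequency of reads for a factor, divided by the matching frequency for the tag-only sample, gives the binding signal.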

[2] = biological target: T2, ELK1 (Homo sapiens, UniProt P19419 1-428); conditions: protein: recombinant; tags: N-terminal GST; dsDNA, one strand shown
T2 sequence: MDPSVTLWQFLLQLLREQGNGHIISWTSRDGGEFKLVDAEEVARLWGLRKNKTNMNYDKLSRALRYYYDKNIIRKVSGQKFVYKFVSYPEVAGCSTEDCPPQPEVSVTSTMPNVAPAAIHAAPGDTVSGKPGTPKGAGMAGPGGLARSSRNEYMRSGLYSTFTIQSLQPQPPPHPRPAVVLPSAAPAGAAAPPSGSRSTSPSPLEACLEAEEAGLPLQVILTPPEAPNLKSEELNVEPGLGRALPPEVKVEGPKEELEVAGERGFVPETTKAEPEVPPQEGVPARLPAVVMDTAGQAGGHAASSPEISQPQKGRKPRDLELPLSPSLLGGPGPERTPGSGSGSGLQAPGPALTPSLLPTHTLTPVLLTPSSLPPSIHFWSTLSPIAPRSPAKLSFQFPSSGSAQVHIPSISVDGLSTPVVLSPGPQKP
In short: as §1

[3] = biological target: T3, ERG (Homo sapiens, UniProt P11308 1-479); conditions: protein: recombinant; tags: N-terminal GST; dsDNA, one strand shown
T3 sequence: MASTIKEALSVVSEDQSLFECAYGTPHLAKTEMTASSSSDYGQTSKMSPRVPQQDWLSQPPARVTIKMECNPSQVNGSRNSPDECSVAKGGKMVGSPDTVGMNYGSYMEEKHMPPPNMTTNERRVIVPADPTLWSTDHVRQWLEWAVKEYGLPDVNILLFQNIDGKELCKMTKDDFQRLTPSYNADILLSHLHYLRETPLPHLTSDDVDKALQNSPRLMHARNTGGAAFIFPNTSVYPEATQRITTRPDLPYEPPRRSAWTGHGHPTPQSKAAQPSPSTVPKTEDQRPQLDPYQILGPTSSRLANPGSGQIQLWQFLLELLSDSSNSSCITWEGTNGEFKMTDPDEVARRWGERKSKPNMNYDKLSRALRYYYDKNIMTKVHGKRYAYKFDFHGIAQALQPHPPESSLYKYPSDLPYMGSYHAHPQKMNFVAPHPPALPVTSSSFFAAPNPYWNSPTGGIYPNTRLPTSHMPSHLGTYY
In short: as §1

[4] = biological target: ELF1 (Homo sapiens, UniProt P32519 1-619); conditions: protein: recombinant; tags: N-terminal GST; dsDNA, one strand shown
In short: as §1

[5] = biological target: T4, EHF (Homo sapiens, UniProt Q9NZC4 1-300); conditions: protein: recombinant; tags: N-terminal GST; dsDNA, one strand shown
T4 sequence: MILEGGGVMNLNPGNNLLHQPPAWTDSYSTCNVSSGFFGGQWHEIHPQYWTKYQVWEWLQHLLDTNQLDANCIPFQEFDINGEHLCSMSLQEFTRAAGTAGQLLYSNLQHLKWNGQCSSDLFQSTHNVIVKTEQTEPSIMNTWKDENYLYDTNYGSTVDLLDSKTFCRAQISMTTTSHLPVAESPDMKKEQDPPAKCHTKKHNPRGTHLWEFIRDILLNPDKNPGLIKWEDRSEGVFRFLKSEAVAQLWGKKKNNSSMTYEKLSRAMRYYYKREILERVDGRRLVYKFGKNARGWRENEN
In short: as §1

[6] = biological target: SPI1 (Homo sapiens, UniProt P17947 1-270); conditions: protein: recombinant; tags: N-terminal GST; dsDNA, one strand shown
In short: as §1

[7] = biological target: SPIB (Homo sapiens, UniProt Q01892 1-262); conditions: protein: recombinant; tags: N-terminal GST; dsDNA, one strand shown
In short: as §1

[8] = biological target: T5, ELK3 (Homo sapiens, UniProt P41970 1-407); conditions: protein: recombinant; tags: N-terminal GST; dsDNA, one strand shown
T5 sequence: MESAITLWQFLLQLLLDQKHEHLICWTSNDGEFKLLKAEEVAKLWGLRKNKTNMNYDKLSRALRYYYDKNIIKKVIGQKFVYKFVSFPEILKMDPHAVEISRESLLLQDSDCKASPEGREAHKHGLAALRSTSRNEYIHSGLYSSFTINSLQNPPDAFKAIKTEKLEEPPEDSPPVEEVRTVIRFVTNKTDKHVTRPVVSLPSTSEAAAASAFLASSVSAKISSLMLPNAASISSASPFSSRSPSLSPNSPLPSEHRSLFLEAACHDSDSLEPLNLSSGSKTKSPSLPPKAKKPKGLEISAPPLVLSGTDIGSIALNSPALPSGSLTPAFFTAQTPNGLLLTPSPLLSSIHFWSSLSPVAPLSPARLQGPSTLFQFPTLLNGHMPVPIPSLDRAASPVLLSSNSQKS
In short: as §1

[9] = biological target: T6, FEV (Homo sapiens, UniProt Q99581 1-238); conditions: protein: recombinant; tags: N-terminal GST; dsDNA, one strand shown
T6 sequence: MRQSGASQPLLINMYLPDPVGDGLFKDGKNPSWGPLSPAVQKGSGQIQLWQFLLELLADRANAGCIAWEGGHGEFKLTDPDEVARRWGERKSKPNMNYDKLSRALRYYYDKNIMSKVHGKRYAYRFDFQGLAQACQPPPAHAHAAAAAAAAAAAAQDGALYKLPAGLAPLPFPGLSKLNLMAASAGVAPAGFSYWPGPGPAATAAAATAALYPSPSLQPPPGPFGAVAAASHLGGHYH
In short: as §1

[10] = biological target: ETV5 (Homo sapiens, UniProt P41161 1-510); conditions: protein: recombinant; tags: N-terminal GST; dsDNA, one strand shown
In short: as §1

[11] = biological target: HSF1 (Homo sapiens, UniProt Q00613 1-529); conditions: protein: recombinant; tags: N-terminal GST; chain copies: 3; dsDNA, one strand shown
In short: as §1

[12] = biological target: ELF4 (Homo sapiens, UniProt Q99607 1-663); conditions: protein: recombinant; tags: N-terminal GST; dsDNA, one strand shown
In short: as §1

[13] = biological target: T7, ELK4 (Homo sapiens, UniProt P28324-2 1-405); conditions: protein: recombinant; tags: N-terminal GST; dsDNA, one strand shown
T7 sequence: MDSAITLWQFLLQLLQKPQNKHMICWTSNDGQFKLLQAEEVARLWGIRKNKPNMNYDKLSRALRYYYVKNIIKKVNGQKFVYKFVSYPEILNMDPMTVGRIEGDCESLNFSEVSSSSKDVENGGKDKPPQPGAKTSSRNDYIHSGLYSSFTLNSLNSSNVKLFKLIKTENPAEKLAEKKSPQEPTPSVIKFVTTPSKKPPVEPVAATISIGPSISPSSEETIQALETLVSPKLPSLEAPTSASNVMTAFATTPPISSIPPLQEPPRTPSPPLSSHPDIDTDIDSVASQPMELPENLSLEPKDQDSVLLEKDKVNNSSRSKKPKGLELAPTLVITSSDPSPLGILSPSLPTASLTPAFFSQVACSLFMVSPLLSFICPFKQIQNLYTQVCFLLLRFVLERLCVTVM
In short: as §1

[14] = biological target: T8, ETV2 (Homo sapiens, UniProt O00321 1-342); conditions: protein: recombinant; tags: N-terminal GST; dsDNA, one strand shown
T8 sequence: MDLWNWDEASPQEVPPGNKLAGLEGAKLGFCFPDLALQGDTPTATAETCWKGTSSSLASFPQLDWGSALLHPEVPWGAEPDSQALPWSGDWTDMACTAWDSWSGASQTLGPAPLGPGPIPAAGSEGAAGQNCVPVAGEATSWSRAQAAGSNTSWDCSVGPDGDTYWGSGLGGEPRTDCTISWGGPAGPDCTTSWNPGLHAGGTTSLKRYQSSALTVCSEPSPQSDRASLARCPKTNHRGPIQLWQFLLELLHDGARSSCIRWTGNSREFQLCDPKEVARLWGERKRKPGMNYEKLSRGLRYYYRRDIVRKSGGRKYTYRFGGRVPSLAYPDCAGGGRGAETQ
In short: as §1

[15] = biological target: T9, ELF3 (Homo sapiens, UniProt P78545 1-371); conditions: protein: recombinant; tags: N-terminal GST; dsDNA, one strand shown
T9 sequence: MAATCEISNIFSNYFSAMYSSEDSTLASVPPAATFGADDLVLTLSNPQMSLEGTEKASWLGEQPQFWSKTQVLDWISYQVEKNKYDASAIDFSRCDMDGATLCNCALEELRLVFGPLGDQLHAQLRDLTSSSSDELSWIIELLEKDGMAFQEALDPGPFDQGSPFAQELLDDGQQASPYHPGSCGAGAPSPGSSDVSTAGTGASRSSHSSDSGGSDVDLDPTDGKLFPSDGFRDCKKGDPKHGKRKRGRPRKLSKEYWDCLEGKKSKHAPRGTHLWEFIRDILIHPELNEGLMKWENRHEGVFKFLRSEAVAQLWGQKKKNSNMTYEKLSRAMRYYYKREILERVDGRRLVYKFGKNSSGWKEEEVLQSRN
In short: as §1

[16] = biological target: CRX (Homo sapiens, UniProt O43186 1-299); conditions: protein: recombinant; tags: N-terminal GST; dsDNA, one strand shown
In short: as §1

[17] = biological target: ETV1 (Homo sapiens, UniProt P50549 1-477); conditions: protein: recombinant; tags: N-terminal GST; dsDNA, one strand shown
In short: as §1

[18] = biological target: T10, GABPA (Homo sapiens, UniProt Q06546 1-454); conditions: protein: recombinant; tags: N-terminal GST; dsDNA, one strand shown
T10 sequence: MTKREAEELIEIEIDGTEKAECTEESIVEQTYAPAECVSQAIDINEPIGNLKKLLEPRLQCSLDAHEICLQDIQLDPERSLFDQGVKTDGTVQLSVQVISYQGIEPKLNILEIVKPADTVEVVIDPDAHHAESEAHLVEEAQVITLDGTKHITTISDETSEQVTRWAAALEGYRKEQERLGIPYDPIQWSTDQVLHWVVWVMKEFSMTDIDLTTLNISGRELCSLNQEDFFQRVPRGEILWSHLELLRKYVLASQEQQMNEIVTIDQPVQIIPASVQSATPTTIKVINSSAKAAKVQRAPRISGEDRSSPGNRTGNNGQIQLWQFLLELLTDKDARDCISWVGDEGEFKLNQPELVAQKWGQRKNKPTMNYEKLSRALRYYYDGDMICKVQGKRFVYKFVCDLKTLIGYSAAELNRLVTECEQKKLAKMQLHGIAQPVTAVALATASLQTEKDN
In short: as §1

SPIB, sequence (Q01892 whole entry): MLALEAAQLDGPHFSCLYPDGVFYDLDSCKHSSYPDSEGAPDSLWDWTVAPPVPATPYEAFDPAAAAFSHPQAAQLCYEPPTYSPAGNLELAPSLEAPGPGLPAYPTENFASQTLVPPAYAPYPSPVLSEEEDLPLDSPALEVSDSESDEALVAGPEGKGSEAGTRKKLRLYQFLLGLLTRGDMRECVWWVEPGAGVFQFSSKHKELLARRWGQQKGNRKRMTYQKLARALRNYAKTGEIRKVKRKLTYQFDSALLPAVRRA
CRX, sequence (O43186 whole entry): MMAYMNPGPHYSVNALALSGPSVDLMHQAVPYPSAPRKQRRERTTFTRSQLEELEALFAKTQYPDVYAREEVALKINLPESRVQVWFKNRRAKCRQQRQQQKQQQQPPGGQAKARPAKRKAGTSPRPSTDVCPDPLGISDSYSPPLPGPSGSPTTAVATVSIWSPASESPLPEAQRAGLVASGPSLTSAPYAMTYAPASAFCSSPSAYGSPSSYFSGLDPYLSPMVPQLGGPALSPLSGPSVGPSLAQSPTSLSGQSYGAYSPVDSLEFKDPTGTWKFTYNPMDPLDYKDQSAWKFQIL
ETV5, sequence (P41161 whole entry): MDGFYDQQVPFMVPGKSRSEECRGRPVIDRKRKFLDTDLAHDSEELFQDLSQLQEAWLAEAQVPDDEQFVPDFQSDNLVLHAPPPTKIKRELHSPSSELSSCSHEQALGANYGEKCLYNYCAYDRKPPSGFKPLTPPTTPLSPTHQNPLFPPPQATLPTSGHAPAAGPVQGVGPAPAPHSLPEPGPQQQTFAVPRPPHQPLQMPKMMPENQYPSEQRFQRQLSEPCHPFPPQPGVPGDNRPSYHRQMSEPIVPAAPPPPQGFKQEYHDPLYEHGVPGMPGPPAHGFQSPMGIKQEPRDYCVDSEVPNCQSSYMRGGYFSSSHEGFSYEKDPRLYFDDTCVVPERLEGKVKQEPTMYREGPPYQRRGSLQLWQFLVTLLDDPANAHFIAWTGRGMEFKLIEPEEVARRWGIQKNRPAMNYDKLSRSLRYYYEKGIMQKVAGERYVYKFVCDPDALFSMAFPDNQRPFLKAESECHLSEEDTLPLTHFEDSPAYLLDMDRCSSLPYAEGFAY
HSF1, sequence (Q00613 whole entry): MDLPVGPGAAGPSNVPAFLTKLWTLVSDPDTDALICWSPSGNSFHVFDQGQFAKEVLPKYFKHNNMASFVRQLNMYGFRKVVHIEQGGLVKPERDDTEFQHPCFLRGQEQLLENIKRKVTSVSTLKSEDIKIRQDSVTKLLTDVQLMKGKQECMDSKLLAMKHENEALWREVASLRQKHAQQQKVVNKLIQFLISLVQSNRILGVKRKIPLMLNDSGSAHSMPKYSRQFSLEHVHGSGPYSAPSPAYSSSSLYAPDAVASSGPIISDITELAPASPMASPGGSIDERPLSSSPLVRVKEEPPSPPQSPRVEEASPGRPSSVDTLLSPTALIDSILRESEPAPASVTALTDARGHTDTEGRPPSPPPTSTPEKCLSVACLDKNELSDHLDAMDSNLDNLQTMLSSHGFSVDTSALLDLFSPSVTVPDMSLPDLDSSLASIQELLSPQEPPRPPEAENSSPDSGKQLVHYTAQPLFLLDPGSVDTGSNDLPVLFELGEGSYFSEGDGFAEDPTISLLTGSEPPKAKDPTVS
ETV1, sequence (P50549 whole entry): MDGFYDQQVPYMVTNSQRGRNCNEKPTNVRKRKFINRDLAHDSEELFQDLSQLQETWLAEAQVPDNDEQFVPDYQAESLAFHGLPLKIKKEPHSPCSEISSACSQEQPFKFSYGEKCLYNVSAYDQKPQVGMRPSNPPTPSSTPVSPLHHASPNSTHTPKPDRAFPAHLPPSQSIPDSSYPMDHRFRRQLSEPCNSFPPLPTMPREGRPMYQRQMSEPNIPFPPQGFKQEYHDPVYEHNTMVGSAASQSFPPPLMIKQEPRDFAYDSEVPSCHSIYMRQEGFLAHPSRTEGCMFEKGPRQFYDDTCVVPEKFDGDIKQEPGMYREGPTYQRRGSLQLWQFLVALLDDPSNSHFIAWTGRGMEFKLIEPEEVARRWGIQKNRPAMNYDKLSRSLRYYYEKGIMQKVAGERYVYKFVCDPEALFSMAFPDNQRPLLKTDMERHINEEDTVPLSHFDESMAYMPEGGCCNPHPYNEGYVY
ELF1, sequence (P32519 whole entry): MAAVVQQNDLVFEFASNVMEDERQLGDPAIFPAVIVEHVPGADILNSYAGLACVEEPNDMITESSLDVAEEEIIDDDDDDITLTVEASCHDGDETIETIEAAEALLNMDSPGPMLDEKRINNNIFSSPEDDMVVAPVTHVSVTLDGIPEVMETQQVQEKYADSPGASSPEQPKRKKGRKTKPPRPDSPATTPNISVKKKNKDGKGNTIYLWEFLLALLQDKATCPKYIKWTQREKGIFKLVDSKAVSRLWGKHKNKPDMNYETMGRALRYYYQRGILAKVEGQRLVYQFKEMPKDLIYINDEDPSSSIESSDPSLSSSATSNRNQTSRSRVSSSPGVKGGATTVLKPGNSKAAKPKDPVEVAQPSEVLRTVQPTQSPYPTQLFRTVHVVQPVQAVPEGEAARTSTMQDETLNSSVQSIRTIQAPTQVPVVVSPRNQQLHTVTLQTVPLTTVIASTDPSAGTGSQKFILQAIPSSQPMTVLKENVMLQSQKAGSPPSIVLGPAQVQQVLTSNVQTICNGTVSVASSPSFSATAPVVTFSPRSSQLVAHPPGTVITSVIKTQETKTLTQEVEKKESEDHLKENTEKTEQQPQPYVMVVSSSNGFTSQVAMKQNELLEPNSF
ELF4, sequence (Q99607 whole entry): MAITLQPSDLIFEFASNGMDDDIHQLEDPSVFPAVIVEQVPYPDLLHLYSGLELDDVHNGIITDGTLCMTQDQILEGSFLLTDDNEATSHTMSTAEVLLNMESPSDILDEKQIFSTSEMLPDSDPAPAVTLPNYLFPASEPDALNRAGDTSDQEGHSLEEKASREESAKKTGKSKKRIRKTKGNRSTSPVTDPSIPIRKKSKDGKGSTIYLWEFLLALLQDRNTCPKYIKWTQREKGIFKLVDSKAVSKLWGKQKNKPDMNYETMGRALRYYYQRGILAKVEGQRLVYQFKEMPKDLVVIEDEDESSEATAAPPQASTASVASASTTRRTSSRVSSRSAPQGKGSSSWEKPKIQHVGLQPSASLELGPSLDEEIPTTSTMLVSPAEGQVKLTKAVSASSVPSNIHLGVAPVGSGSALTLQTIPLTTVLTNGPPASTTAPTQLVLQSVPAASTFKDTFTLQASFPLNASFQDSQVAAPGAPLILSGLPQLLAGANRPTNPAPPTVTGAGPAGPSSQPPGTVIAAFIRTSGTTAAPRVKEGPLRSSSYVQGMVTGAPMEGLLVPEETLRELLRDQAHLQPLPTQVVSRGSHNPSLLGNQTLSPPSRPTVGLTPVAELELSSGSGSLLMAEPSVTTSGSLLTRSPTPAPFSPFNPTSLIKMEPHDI

Row | Sequence | binding signal [1] | binding signal [2] | binding signal [3] | binding signal [4] | binding signal [5] | binding signal [6] | binding signal [7] | binding signal [8] | binding signal [9] | binding signal [10] | binding signal [11] | binding signal [12] | binding signal [13] | binding signal [14] | binding signal [15] | binding signal [16] | binding signal [17] | binding signal [18]
1 | AGCTAA | 1.08 fold enrichment (6-mer frequency, TF over GST control) | 1.05 fold enrichment (6-mer frequency, TF over GST control) | 1.06 fold enrichment (6-mer frequency, TF over GST control) | 1.02 fold enrichment (6-mer frequency, TF over GST control) | 1.08 fold enrichment (6-mer frequency, TF over GST control) | 1.08 fold enrichment (6-mer frequency, TF over GST control) | 1.01 fold enrichment (6-mer frequency, TF over GST control) | 1.01 fold enrichment (6-mer frequency, TF over GST control) | 1.03 fold enrichment (6-mer frequency, TF over GST control) | 1.06 fold enrichment (6-mer frequency, TF over GST control) | 1.27 fold enrichment (6-mer frequency, TF over GST control) | 1.14 fold enrichment (6-mer frequency, TF over GST control) | 1.1 fold enrichment (6-mer frequency, TF over GST control) | 1.01 fold enrichment (6-mer frequency, TF over GST control) | 1.09 fold enrichment (6-mer frequency, TF over GST control) | 1.65 fold enrichment (6-mer frequency, TF over GST control) | 1.1 fold enrichment (6-mer frequency, TF over GST control) | 
2 | GGTAAT | 1.15 fold enrichment (6-mer frequency, TF over GST control) | 1.1 fold enrichment (6-mer frequency, TF over GST control) | 1.08 fold enrichment (6-mer frequency, TF over GST control) | 1.17 fold enrichment (6-mer frequency, TF over GST control) | 1.2 fold enrichment (6-mer frequency, TF over GST control) | 1.04 fold enrichment (6-mer frequency, TF over GST control) | 1.11 fold enrichment (6-mer frequency, TF over GST control) |  | 1.09 fold enrichment (6-mer frequency, TF over GST control) | 1.13 fold enrichment (6-mer frequency, TF over GST control) | 1.27 fold enrichment (6-mer frequency, TF over GST control) | 1.08 fold enrichment (6-mer frequency, TF over GST control) | 1.21 fold enrichment (6-mer frequency, TF over GST control) |  | 1.17 fold enrichment (6-mer frequency, TF over GST control) | 1.76 fold enrichment (6-mer frequency, TF over GST control) | 1.19 fold enrichment (6-mer frequency, TF over GST control) | 1.22 fold enrichment (6-mer frequency, TF over GST control)
